Source: PubChem (National Center for Advancing Translational Sciences (NCATS))
Shown are actives, neighbours in structure and some others; about 1.4% of the full set was active somewhere.
HttQ103 aggreg – inhibitors of mutant huntingtin aggregate formation in PC12 cells. actives 1.1% (n = 220,000). Potency, µM (top dose mostly 46.1 µM), inactives show at the highest dose activity change, negative = inhibition, actives largely listed as inhibitors. PC12 HttQ103-GFP aggregates, Acumen cytometry, 40 h; further: on the % scale 0 is the no-effect control and ±100 the full control effect; nearly all actives have a fitted effect of over 60% in size
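Huntingtin Q103 exon 1–GFP aggregates in induced PC12 cells (100 nM tebufenozide) were quantified by cytometry from lysates, with compounds dosed in titration.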
HTT cytoprotect – cytoprotection in Huntington HTT-Q103 PC12 cell model; PC12 HTT-Q103 induced, cytoprotection, ATP luminescence, 40 h; Potency, µM (titrated, usually from 56.4 µM), inactives show cytoprotection (ATP increase), usual class: activators; actives 0.14% (n = 230,000); further: % of control where 0% means no effect; nearly all actives have a fitted effect of over 45% in size
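PC12 cells with ecdysone-inducible HTT exon 1 Q103-GFP, induced with 100 nM tebufenozide and co-treated with library compounds in a dose series (1536-well, 1500 cells/well). Cytoprotection read as ATP content by ATPlite luminescence.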
ERK EGF block – blocks ERK signaling stimulated by EGF; HEK293-V1b, EGF-stimulated phospho-ERK AlphaScreen; actives 0.41% (n = 130,000); Potency, µM (doses to about 11.5 µM), for the others: at the top dose activity change, negative = inhibition, hits mostly inhibitors;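 further: plate controls were stimulated vehicle wells for no effect and unstimulated vehicle basal for full effect; nearly all actives have a fitted effect of over 55% in size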
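Phospho-ERK1/2 measured by AlphaScreen (SureFire) after 5 min 25 nM EGF stimulation of V1b-expressing HEK293 cells preincubated 30 min at 37C with titrated compounds; data scaled to DMSO and EGF controls, Hill-fitted AC50.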
* = called active by the depositor; [ ] = remark or other dose. The call rests on the fitted dose curve; in most records, active means well fitted curve in the direction sought with a large enough effect; inconclusive means small, poorly fitted or top-dose-only effect, or another doubt; inactive means no such curve, though single readings can be large; an effect the other way counts as inactive or inconclusive. Potency means the concentration at half of the fitted maximal effect.

For Cc1nc2cnc(Oc3cccc(Cl)c3)nc2n(CCc2ccccc2)c1=O the results were HTT cytoprotect -52% and ERK EGF block 0%.
Cn1cccc1/C=N/NC(=O)CSc1nc2ccccc2[nH]1 was read as HttQ103 aggreg -25%[9.22 µM], HTT cytoprotect -15%[10 µM] and ERK EGF block -3%[57.5 µM].
Cc1cc(C)cc(CC(Cc2nc3ccccc3[nH]2)c2nc3ccccc3[nH]2)c1 (configuration not stated) was read as HttQ103 aggreg 22µM* and HTT cytoprotect -11%[10 µM].
Screening CC(=O)OC[C@@H]1O[C@H](C/C=N\OC[C@@H](O)COCc2ccco2)C=C[C@@H]1OC(C)=O returned HTT cytoprotect -11%[10 µM].
C#CCCCO/N=C1/[C@H]2O[C@@H]2[C@@H](O)[C@H]2[C@H]1CCn1c(=O)n(C)c(=O)n12 was read as HTT cytoprotect -6%[10 µM].
`CN(C(=O)COC(=O)c1n[nH]c2ccccc12)c1ccccc1` gave HttQ103 aggreg inconclusive, HTT cytoprotect -28% and ERK EGF block -9%.
`COc1ccccc1NC(=O)/C(C#N)=C/c1cc([N+](=O)[O-])ccc1N1CCCC1` gave HttQ103 aggreg 16%, HTT cytoprotect 4µM* and ERK EGF block -6%.
Screening Cn1nc(CC(=O)N2CCN(c3ccccc3)CC2)c2ccccc2c1=O returned HttQ103 aggreg -13% and HTT cytoprotect -10%[0.074 µM].
`COc1cc(NC(=S)N2CCN(c3ccccn3)CC2)cc(OC)c1` gave HttQ103 aggreg 8.9µM* and HTT cytoprotect 21%[10 µM].
For COCCn1c(=O)c(-c2cn(C)c3ccccc23)nc2cnc(N3CCNCC3)nc21 the results were HTT cytoprotect 20%.
For Cc1ccc(Nc2nc3nonc3[nH]c2=O)cc1C the results were HttQ103 aggreg inconclusive and HTT cytoprotect -70%[10 µM].
`Cn1cccc1C(=O)N1CCC2(CCCN(Cc3ccc(C#N)cc3)C2)CC1` gave HTT cytoprotect -43% and ERK EGF block 8%.
Screening O=c1cnc2cnc(OCc3ccccc3)nc2n1CCc1ccccc1 returned HTT cytoprotect 10% and ERK EGF block -3%.
Screening COc1ccc(/C=N/Nc2ncc(Br)cn2)c(OC)c1 returned HttQ103 aggreg inconclusive, HTT cytoprotect 3.5µM* and ERK EGF block 0%.
Screening CCc1nc2cc(Cl)c(Cl)cc2[nH]1 returned HttQ103 aggreg 11µM* and HTT cytoprotect -1%[0.074 µM].
Screening COc1ccc(S(=O)(=O)n2nc(OC(C)=O)cc2N)cc1 returned HttQ103 aggreg -3%[9.22 µM], HTT cytoprotect 7%[10 µM] and ERK EGF block -10%[57.5 µM].
CC(=O)OC[C@@H]1O[C@H](C/C=N\O[C@@H](C)c2cn([C@H]3COC[C@H]3O)nn2)C=C[C@@H]1OC(C)=O was read as HTT cytoprotect -3%[10 µM].
For CC(=O)c1ccccc1[N+](=O)[O-] the results were HTT cytoprotect 23%.
For N#C/C(=C/c1ccc(Sc2nc3ccccc3[nH]2)o1)c1cccc(F)c1 the results were HttQ103 aggreg inconclusive and HTT cytoprotect 1%.
O=C1Nc2cc(C(=O)N3CCc4ccccc4C3)ccc2S/C1=C\c1ccccc1 was read as HttQ103 aggreg -26%, HTT cytoprotect 2.8µM* and ERK EGF block 2%.
For CN(C)CCCN(C(=O)CCOc1ccccc1)c1nc2c(F)cccc2s1 the results were HttQ103 aggreg 13µM*, HTT cytoprotect -176% and ERK EGF block -1%.
CCC1C/C(=C\c2cccnc2)C(=O)/C(=C/c2cccnc2)C1 (configuration not stated) was read as HttQ103 aggreg 22µM*, HTT cytoprotect -37%[10 µM] and ERK EGF block -6%.
`COC(=O)[C@H](C)NC(=O)C/C=C\[C@@H](C)[C@H]1C=C[C@H](O)[C@@H](CO)O1` gave HTT cytoprotect -24%[10 µM].
For O=[N+]([O-])c1ccc(/C=N/n2c(CO)nc3ccccc32)s1 the results were HttQ103 aggreg 3%, HTT cytoprotect 10%[10 µM] and ERK EGF block 5%.
Screening COc1ccccc1N1CCN(Cc2c[nH]c3ccccc23)CC1 returned HttQ103 aggreg -19%[9.22 µM], HTT cytoprotect -13%[10 µM] and ERK EGF block -9%[57.5 µM].
`Cc1nc2cnc(Oc3ccccc3)nc2n(Cc2cccs2)c1=O` gave HTT cytoprotect -47%.
Screening [O-]/[N+](=N\O)c1ccccc1 returned HTT cytoprotect -2%.
`CC[C@@H](c1ccc2cc(O)ccc2c1)C(C)(C)C(=O)O` gave HTT cytoprotect 0%[10 µM].
c1ccc(CSc2ccc(-c3cccs3)nn2)nc1 was read as HttQ103 aggreg 0.032µM*, HTT cytoprotect -94% and ERK EGF block 5%.
Screening Cc1c(C#N)c(NC(=O)CCl)n(Cc2cccs2)c1C returned HttQ103 aggreg 20µM*, HTT cytoprotect -9%[10 µM] and ERK EGF block 2%.
`COC(=O)C1=C(C)NC(C)=C(C(=O)OC(C)C)[C@H]1c1cccc2nonc12` gave HttQ103 aggreg 2%[20.6 µM], HTT cytoprotect -79%[17.1 µM] and ERK EGF block -1%[25.7 µM].
NC(=O)/N=N/C(N)=O was read as HTT cytoprotect -2%.
Screening O=C(Nc1ccc(OC(F)F)c(Cl)c1)c1cccc(OC(F)F)c1 returned HttQ103 aggreg 4µM* and HTT cytoprotect -90%.
`O=C(NCCC1=CCCCC1)C1CCN(S(=O)(=O)c2ccc(-n3cnnn3)cc2)CC1` gave HttQ103 aggreg 13% and HTT cytoprotect -24%.
For CCC(=O)/C=C/C1C(C)=CCCC1(C)C (configuration not stated) the results were HTT cytoprotect -1%.
`Cc1cc(/C=N/n2cnnc2)c(C)n1-c1ccc(OCc2ccccc2F)cc1` gave HttQ103 aggreg 10µM* and HTT cytoprotect -66%.
`N#C/C(=C/c1cccc([N+](=O)[O-])c1)C(=O)Nc1ccccc1O` gave HttQ103 aggreg 3%[9.22 µM], HTT cytoprotect -1%[10 µM] and ERK EGF block -7%[57.5 µM].
`CCOC(=O)N1CCC(NC(=O)c2ccc(Cl)cc2)CC1` gave HttQ103 aggreg -28%[9.22 µM], HTT cytoprotect 10%[10 µM] and ERK EGF block -6%[57.5 µM].
`COc1cc(C(=O)O)ccc1O` gave HttQ103 aggreg inconclusive and ERK EGF block 1%.
Screening O=C(NCc1ccncc1)c1ccc(Br)cc1 returned HttQ103 aggreg -31% and HTT cytoprotect -17%[10 µM].
Screening Cc1ccccc1C(=O)Nc1ccc(-c2nc3ccc(C(=O)c4ccccc4)cc3[nH]2)cc1 returned HttQ103 aggreg 11µM* and HTT cytoprotect -68%.
For Cc1ccccc1-c1ccc2ncnc(NCCN3CCOCC3)c2c1 the results were HTT cytoprotect -62%.
CN1/C(=C/C(=O)C2CC2)C(C)(C)c2ccccc21 was read as HttQ103 aggreg inconclusive, HTT cytoprotect -12% and ERK EGF block 11%.
Cc1c(C#N)c(NC(=O)CCl)n(Cc2ccccc2)c1C was read as HttQ103 aggreg 4µM*, HTT cytoprotect -58% and ERK EGF block -9%.
